Measured values: PubChem BioAssay AID1220 (Sanford-Burnham Center for Chemical Genomics, 2008)
About 1,300 (0.68%) of roughly 190,000 compounds were called active. Cut-off read from the data, not from the text of the source: active = inhibition above about 50%; inactive = the rest. The full list was thinned out, with actives kept by preference.

Biological target: Mannose-6-phosphate isomerase (Homo sapiens) (UniProt P34949)
Experiment: MPI inhibition at elevated mannose 6-phosphate – biochemical, fluorescence intensity, high mannose 6-phosphate, primary screen (AID 1220)
Conditions: recombinant PMI enzyme, coupled fluorescence intensity; at 20 µM; hits give high values

Sequence of Mannose-6-phosphate isomerase (Homo sapiens) (P34949 whole entry, looked up): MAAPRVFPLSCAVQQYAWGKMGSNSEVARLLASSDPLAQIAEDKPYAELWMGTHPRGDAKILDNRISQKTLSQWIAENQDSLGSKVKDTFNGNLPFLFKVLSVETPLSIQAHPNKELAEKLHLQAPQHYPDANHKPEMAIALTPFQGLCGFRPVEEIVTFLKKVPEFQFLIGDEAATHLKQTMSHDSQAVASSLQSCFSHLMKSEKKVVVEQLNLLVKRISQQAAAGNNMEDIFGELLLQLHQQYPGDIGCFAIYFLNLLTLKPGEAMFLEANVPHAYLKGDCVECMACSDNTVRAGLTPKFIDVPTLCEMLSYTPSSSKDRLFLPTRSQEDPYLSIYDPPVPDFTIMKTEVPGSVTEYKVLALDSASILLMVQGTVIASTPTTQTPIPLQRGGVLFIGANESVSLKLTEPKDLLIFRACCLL

SMILES | inhibition
Cc1nc2cc(N)ccc2n1-c1ccccc1 | 21.5% (inactive)
CC1SCCN1S(=O)(=O)c1ccc2ccccc2c1 (stereo not drawn) | 7.8% (inactive)
COc1ccc(C(NC(C)=O)c2c(O)ccc3ccccc23)cc1OC (stereo not drawn) | 8.9% (inactive)
CN1CSC2=C(C#N)C(c3cccc(OCc4ccccc4)c3)CC(=O)N2C1 (stereo not drawn) | 59.9% (active)
c1ccc(COC2CCCN(Cc3nc(-c4cccs4)no3)C2)nc1 (stereo not drawn) | 13.3% (inactive)
Nc1ccc2nn(-c3cccc4ccccc34)nc2c1 | 62.8% (active)
CC1CCN(CCOCCOc2ccc(Cl)cc2Br)CC1 | -7.9% (inactive)
CCCCN(CC)C(=O)Cc1ccc(Br)cc1 | 6.7% (inactive)
O=C(Nc1ccc(S(=O)(=O)NCc2ccccc2)cc1)Nc1ccc2c(c1)OCO2 | 8.6% (inactive)
CCCCNC(=S)Nc1cccc2cnccc12 | 3.6% (inactive)
C#CCOC(=O)Nc1cccn(Cc2c(Cl)cccc2Cl)c1=O | -71% (inactive)
Nc1ccccc1N=c1ssnc1Cl | 38.1% (inactive)
Cn1c2c(c(=O)n(C)c1=O)[C@@]1(C(=O)Nc3ccccc31)C(C#N)=C(N)O2 | 54.6% (active)
CCN1C/C(=C/c2ccc(OC)c(O)c2)C(=O)/C(=C/c2ccc(OC)c(O)c2)C1 | 36.6% (inactive)
CCN=c1scc(-c2ccco2)n1/N=C/c1ccc(O)cc1 | -22.4% (inactive)
Cc1ccc(N=Cc2cc(Br)cc(Cl)c2O)cc1 | 50.8% (active)
CC1=CC(C)(C)Nc2ccc(OC(=O)c3cccnc3)cc21 | 16% (inactive)
CN(CCO)c1cc(N2CCCCC2)c2nonc2c1[N+](=O)[O-] | 42.4% (inactive)
Cc1oc(C)c2c(=O)ccc3c(c12)OC(N)=C(C#N)C3c1ccccc1 (stereo not drawn) | 2.8% (inactive)
Cc1ccc(O)c(CNc2cccc3cccnc23)c1 | 63.8% (active)
Oc1ccc2ccccc2c1C=Nc1ccc(N2CCOCC2)cc1 | 29% (inactive)
O=C(CN1N=C(c2ccccc2)CCC1=O)NCc1cccs1 | 6.5% (inactive)
O=C1NC(Cc2ccccc2)C(=O)N1Cc1cc([N+](=O)[O-])cc2c1OCOC2 (stereo not drawn) | -4.9% (inactive)
Clc1ccccc1-c1ccc(/C=N/n2cnnc2)o1 | 6.7% (inactive)
Oc1ccc(N=Cc2ccc(-c3cccs3)s2)cc1 | 55.3% (active)

SMILES | inhibition
Cc1ccc(-n2c(=S)[nH]c3sc4c(c3c2=O)CCC4)cc1 | 9.7% (inactive)
COc1cccc(C=NCC(C)N=Cc2cccc(OC)c2O)c1O (stereo not drawn) | 52.3% (active)
CC(C)C(c1nnnn1Cc1ccc(F)cc1)N1CCN(c2ccc(O)cc2)CC1 (stereo not drawn) | 66.2% (active)
COc1cc2c(cc1NC(=O)CSc1ccccn1)oc1ccccc12 | 4.8% (inactive)
O=[N+]([O-])c1c(NCCCO)cc(N2CCN(Cc3ccc4c(c3)OCO4)CC2)c2nonc12 | 45.2% (inactive)
CN1C(=S)N(c2ccccc2)C(=O)/C1=C/c1ccco1 | -16.2% (inactive)
COc1cc(C2C3=C(Nc4ncnn42)c2ccccc2CC3)cc(OC)c1OC (stereo not drawn) | 51.9% (active)
COc1ccc(/C=N/Nc2cc(N3CCCC3)nc(N3CCCC3)n2)cc1 | 49% (inactive)
O=C(Cn1cnc2ccccc2c1=O)NCc1cccs1 | 36.2% (inactive)
Nc1cc(N2CCCC2)c(Cl)cc1[N+](=O)[O-] | 25.9% (inactive)
COc1cc(Br)cc(C=Nc2cccc(C(F)(F)F)c2)c1O | 15.9% (inactive)
Cc1cccc(NCC(=O)N/N=C\c2cccc(Oc3ccccc3)c2)c1 | 12.6% (inactive)
Cc1ccc(S(=O)(=O)N2CCC(=O)N(CCOCc3cccc(F)c3)CC2)cc1 | 6.5% (inactive)
CC(C)N1CCN(Cc2ccoc2)CC1CCO (stereo not drawn) | -6.7% (inactive)
CC1CCCCC1NCC(=O)NCc1ccc(F)cc1 (stereo not drawn) | -10.5% (inactive)
CCOC(=O)c1sc2ncnc(N3CCN(CC)CC3)c2c1C | -2.6% (inactive)
Cc1ccc(-n2cc(CN3CCNC(=O)CC3)c(-c3cccc(C)c3)n2)cc1 | 12.5% (inactive)
COc1ccccc1/C=N/NC(=O)c1ccccc1Cl | 2.7% (inactive)
O=C(CCc1ccc(S(=O)(=O)N2CCOCC2)cc1)N/N=C/c1cccc(O)c1 | -6.2% (inactive)
CC(C)N(C(=O)Cn1cc(SCC(N)=O)c2ccccc21)C(C)C | -4.4% (inactive)
O=C(OC1CCN(c2ncc(C(F)(F)F)cc2Cl)CC1)c1ccccc1 | 11.4% (inactive)
CCOc1cc(C)cc2oc(=O)cc(-c3ccccc3)c12 | 6.3% (inactive)
CCOC(=O)c1c(-c2ccccc2)csc1NC(=S)NC | 14.4% (inactive)
CC(C)N1C(=O)CC(Nc2cccc3cccc(N)c23)C1=O (stereo not drawn) | 64.5% (active)
Cc1cc(N=Cc2cc(Cl)ccc2O)no1 | 14.2% (inactive)

SMILES | inhibition
O=C(NC(=S)Nc1ccc2ncccc2c1)c1ccccc1 | 55.9% (active)
CC(=O)N1C(=O)c2cccc3cccc(c23)C(=O)N1C(C)=O | 7.9% (inactive)
O=C(CN1C(=O)NC2(CCCCCC2)C1=O)NC1CCCCCCC1 | -3.9% (inactive)
Cc1ccc2c(c1)c1c(n2CC(O)CNC(C)(C)C)CCCC1 (stereo not drawn) | 27.9% (inactive)
Cn1c(C(=O)N2CCCc3ccccc32)cc2sccc21 | -3.3% (inactive)
CN(Cc1cc(=O)n2ccsc2n1)c1ccccc1 | -17.6% (inactive)
Clc1ccc(-c2ccc(C=Nc3ccc(N4CCOCC4)cc3)o2)cc1 | 24.7% (inactive)
CSc1ccccc1NC(=O)C(=O)c1c[nH]c2ccccc12 | -2.7% (inactive)
C[C@H]1CC[C@@]2(O[C@H](CCO)C[C@@H](O)[C@@H]2O)O1 | 12.7% (inactive)
O=c1oc2c(CN3CCOCC3)c(O)ccc2c2ccccc12 | 0.8% (inactive)
O=S(=O)(Nc1nc2ccccc2nc1Cl)c1ccc2ccccc2c1 | 60.1% (active)
CN(C)CCCN1C(=O)c2cccc3c([N+](=O)[O-])ccc(c23)C1=O | 29.6% (inactive)
CCOc1cc(NC(=S)NCC2CCCO2)c(OCC)cc1NC(=O)c1cccc(F)c1 (stereo not drawn) | 53.7% (active)
O=C(NC1CCCCC1)c1ccc(NS(=O)(=O)c2cccc3cccnc23)cc1 | -3.4% (inactive)
Cc1cc(C)nc(N/N=C/c2cccc3ccccc23)n1 | -14.6% (inactive)
Cc1cccc(OCc2nnc(SCC(=O)Nc3ccc(C)c(C)c3)o2)c1 | 17.5% (inactive)
O=C(O)Cc1ccc(N=Cc2c(O)ccc3ccccc23)cc1 | 58.7% (active)
O=C1CN(CC(=O)Nc2cccc(Cl)c2Cl)c2ccccc2N1 | -43.6% (inactive)
Nc1ccc2c(c1)-c1ccccc1S(=O)(=O)N2 | 52.3% (active)
NC(=O)C1=C[C@@H](c2ccc(C(F)(F)F)cc2)C[C@@H](OCCCCO)O1 | 57.4% (active)
CCN(C#N)c1nc(NC(C)C)nc(NC(C)(C)C)n1 | 5.4% (inactive)
O=C1c2ccccc2C(=O)c2c1cccc2N1CCCC1 | 19.4% (inactive)
CCCN(C(=O)CSc1nc2c(cnn2-c2ccccc2)c(=O)[nH]1)C1CCS(=O)(=O)C1 (stereo not drawn) | -13.4% (inactive)
Cc1c(NC(=O)c2cc3ccccc3o2)c(=O)n(-c2ccccc2)n1C | -16.9% (inactive)
CCc1ccc2c(c1)c1nc(C)sc1n2CC | 55.2% (active)

SMILES | inhibition
CCCC(=O)Nc1ccc(C(N)=O)cc1 | 5.2% (inactive)
CC(C)C(=O)NC(NC(=O)C(C)C)c1ccc([N+](=O)[O-])cc1 | -13.1% (inactive)
Cc1nc(-c2ccccc2)cn(O)c1=O | 65.6% (active)
COC(=O)CCc1c(C)c(C(=O)c2ccc(F)cc2)c2ccccn12 | 6.2% (inactive)
S=C(Nc1ccc(Cl)cc1)Nc1ccc2cn[nH]c2c1 | 56.6% (active)
O=C1c2ccccc2C(=O)c2c1ccc1c(=O)n(-c3ccccc3)[nH]c21 | 30.4% (inactive)
CN1CC=C2C(C#N)=C(N)C(C#N)(C#N)[C@H](c3ccoc3)[C@H]2C1 | 15.1% (inactive)
Cc1nc2c3cc(F)ccc3n(Cc3ccc(F)cc3)c2s1 | 53.2% (active)
COCCN=C1NN=C(c2cc(C)n(CC3CCCO3)c2C)CS1 (stereo not drawn) | 54.9% (active)
CCCC1(C)NC(=O)c2ccccc2O1 (stereo not drawn) | 7.5% (inactive)
Cc1cc(NC(=O)COc2ccccc2C)no1 | -5.2% (inactive)
CC1=CC(C)(C)N(C(=O)CCl)c2cc(C)ccc21 | -1.9% (inactive)
Cc1ccc(-n2[nH]c3c4c(ccc3c2=O)C(=O)c2ccccc2C4=O)cc1 | 13.1% (inactive)
Cc1ccc(NC2=C(Cl)C(=O)c3ccccc3C2=O)cc1 | 41.8% (inactive)
CN1CC(=O)N(CC(=O)N2CCC(Cc3ccccc3)CC2)C1=O | -3.5% (inactive)
Nc1cc(Cl)ccc1N1CCOCC1 | -3.8% (inactive)
COc1ccc2c(c1)CCc1c(C(=O)NCc3ccc(F)cc3)noc1-2 | 9.9% (inactive)
COc1ccc(NC(=S)NCCN2CCOCC2)cc1 | -3.1% (inactive)
O=C(Nc1ncc(Cc2cccc(Cl)c2Cl)s1)c1ccc([N+](=O)[O-])cc1 | -1% (inactive)
Cc1ccc(-c2nc(CN(CC3CCC3)CC3CCCO3)c(C)o2)s1 (stereo not drawn) | 5.6% (inactive)
COc1ccc(Nc2ccccc2N)cc1 | 3.8% (inactive)
O=C(CSc1ccc(C(F)(F)F)cc1[N+](=O)[O-])Nc1ccc2ccccc2c1 | 10.8% (inactive)
CC(C)CC(=O)O/N=C1\C(=O)N(Cc2ccc(Cl)cc2)c2ccc([N+](=O)[O-])cc21 | 22.3% (inactive)
